Assay results as given in the supplement of paper PMC7156485.

Each compound was assayed on TDF (assay: cell number relative to DMSO (% of DMSO); higher = more cells (less growth inhibition / toxicity)). Details: concentration: 10 µM; 24 h.
In short: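 Six fields per well were imaged at ×10 after the cells were fixed in 3.7% formaldehyde and stained with a rabbit anti-H1.0 antibody, an AlexaFluor 647 secondary and DAPI. The HCC1569 and TDF cells had been plated at 800 per well in 384-well plates (RPMI, 10% FBS) and treated in triplicate with compounds at 10 µM for 24 h at 37 °C. The values are the median of replicates of H1.0 nuclear intensity or cell number, as percent of the plate control. Smoothing for positional effects was applied to HCC1569 data.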
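Further: TDF denotes transformed human dermal fibroblasts of mesenchymal origin.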

**Q.** `C=CCN1CCC23CCCCC2C1Cc1ccc(O)cc13.O=C(O)C(O)C(O)C(=O)O` (stereo not drawn) [Levallorphan tartrate] was tested. Which cell number did it give?
**A.** 118

**Q.** For `CN(C)C(=O)Oc1cccc([N+](C)(C)C)c1` [Neostigmine], which cell number is on record?
**A.** 112

**Q.** `CC1C(=O)OC2CCN3CC=C(COC(=O)C(C)(O)C1(C)O)C23` (stereo not drawn) [Monocrotaline] was tested. Which cell number did it give?
**A.** 109

**Q.** `CC=C1CC(C)C(O)(CO)C(=O)OCC2=CCN3CCC(OC1=O)C23` (stereo not drawn) [Retrorsine] was tested. Which cell number did it give?
**A.** 115

**Q.** Which cell number does the source give for `N#CC(C#N)=Cc1cc(O)c(O)c(O)c1` [Tyrphostin 25] here?
**A.** 89.8

**Q.** Which cell number does the source give for `CC12CCC(O)CC1CCC1C2CCC2(C)C(c3ccc(=O)oc3)CCC12O` (stereo not drawn) [Bufalin] here?
**A.** 45

**Q.** For `c1cc2c(cc1C1OCC3C(c4ccc5c(c4)OCO5)OCC13)OCO2` (single isomer, unassigned; (-)) [(-)-Asarinin], which cell number is on record?
**A.** 99.2

**Q.** How did the cell number turn out when `C[N+](C)(C)CC#CCN1CCCC1=O.[I-]` [Oxotremorine methiodide] was run?
**A.** 97

**Q.** With `O=C1NCN(c2ccccc2)C12CCN(CC1COc3ccccc3O1)CC2` (stereo not drawn) [Spiroxatrine] as the compound, how does the cell number read?
**A.** 105

**Q.** With `Cc1ccccc1-n1c(Cn2cnc3c(N)ncnc32)nc2cccc(C)c2c1=O` as the compound, how does the cell number read?
**A.** 99.7

**Q.** Which cell number does the source give for `COC1=CC(=O)OC(CCc2ccc3c(c2)OCO3)C1` (stereo not drawn) [Dihydromethysticin] here?
**A.** 105

**Q.** For `CN1C2CCC1CC(OC(=O)C(CO)c1ccccc1)C2` (stereo not drawn) [Hyoscyamine], which cell number is on record?
**A.** 98

**Q.** With `CCCN(CCC)C1CCc2c(F)ccc(O)c2C1.Cl` (stereo not drawn) [R(+)-UH-301 hydrochloride] as the compound, how does the cell number read?
**A.** 109
